The values that follow come from PubChem BioAssay.

Assay [1] is described as follows: Wnt pathway potentiators raising nuclear beta-catenin – imaging, WNT3A-conditioned medium, mouse C2C12, NPC library, primary screen (AID 1117326; in the data active means nuclear beta-catenin stimulation mostly above about 4.2%, no sharp cut-off; inactive means mostly below about 10%). Particulars: stronger effect = higher value.
Assay [2] can be described thus: growth inhibition of GSK3B-pretreated HCT116 cells – cell-based, CellTiter-Glo, 0.2 to 20 µM (AID 1117336;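 active means compounds lowering colon cancer cell viability after pretreatment blocking the GSK3B kinase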). The settings on record: HCT116 viability after GSK3B inhibitor, at 20 µM, stronger effect = higher value.
Assay [3] can be described thus: HCT116 colon cancer cell growth inhibition, primary screen, CellTiter-Glo luminescence, NPC library (AID 1117342;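 active means compounds that lower survival of HCT116 colon cancer cells in the luminescence readout, no numeric limit stated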). Particulars: at 20 µM (top of the series).
A short description of assay [4]: reduced SW480 viability measured with CellTiter-Glo, NPC library, primary (AID 1117343;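 active means compounds that lower viability of the colon cancer cells in the luminescence readout, with no numeric limit stated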). Particulars: CellTiter-Glo luminescence; at 20 µM (top of the series) unless noted.
Assay [5] in a line: NPC library primary testing for decreased DLD-1 cell viability via CellTiter-Glo (AID 1117346;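 active means compounds that lower survival of DLD-1 colon cancer cells in the luminescence readout, no cutoff given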). The settings on record: DLD-1 viability, CellTiter-Glo luminescence; at 20 µM (top of the series).
In assay [6] the target is 6-phosphogluconate dehydrogenase, decarboxylating (Homo sapiens) (UniProt P52209). As to the kind of experiment: inhibition of human phosphogluconate dehydrogenase – biochemical, recombinant enzyme, NADPH absorbance, primary screen (AID 1159550;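 active means at least 20% inhibition of 6-phosphogluconate dehydrogenase activity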). Particulars: recombinant 6PGD, NADPH absorbance 341 nm; at 10 µM; stronger effect = higher value.
Assay [7] in a line: EMT-state selective cytotoxicity in co-culture – imaging, PC-3E GFP, TEM4-18 mCherry, primary screen (AID 1345086;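 active means compounds killing one labelled cell type while sparing the other, by normalised counts and ratio limits, not self-fluorescent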;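 on all read-outs here: cells exposed to compound for 72 h before imaging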;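 on red/green cell ratio (normalised): normalised mesenchymal count divided by normalised epithelial count so high means epithelial killing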). The settings on record: PC-3E GFP / TEM4-18 mCherry co-culture, imaging cell counts, at 1 µM; for red/green cell ratio (normalised): actives lie on both sides, counts scaled to control wells, 1 = unselective.
For assay [8], the target named is NAD(+) hydrolase SARM1 (Homo sapiens) (UniProt Q6SZW1). As to the kind of experiment: blocking NAD cleavage by SARM1 SAM-TIR – cell lysate, NAD-Glo luminescence (AID 1508614;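 active means compound whose remaining NAD level is above about 45 nM, limit read from the data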). The settings on record: SAM-TIR HEK293T lysate NADase, at 1 µM, stronger effect = higher value.
Assay [9] can be described thus: compounds altering viability of human ES cells (AID 493140).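 Further: cells exposed to compounds for four days before counting.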 The settings on record: human embryonic stem cell survival screen; stronger effect = higher value.
Assay [10] is described as follows: compounds altering Cy5-DNA-NS3h complex signal – biochemical, LOPAC1280, artefact control for HCV NS3 helicase inhibitor project (AID 687037). The settings on record: Cy5-DNA-NS3h complex fluorescence interference counterscreen.
A short description of assay [11]: stimulators of insulin release from INS-1E, primary screen, cell-based, 5 mM glucose, NPC library (AID 1117329;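 active means compound raises insulin release from rat beta cells at 5 mM glucose, no numeric limit stated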). Particulars: rat INS-1E insulin secretion, at 10 µM, stronger effect = higher value.
The nature of assay [12]: inhibition of endothelial tube formation, primary screen, imaging, VEGF stimulated, CD31 staining, tube area, NPC library (AID 1117340;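 active means compound that reduces growth-factor-driven endothelial tube area in a mixed cell culture, no cutoff stated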). Particulars: VEGF-stimulated ADSC/ECFC co-culture, at 10 µM, stronger effect = higher value.
Assay [13] is described as follows: GLP1 release stimulators, primary, NCI-H716, NPC library (AID 1117341;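 active means compound raises GLP1 secretion from the human gut endocrine cells, with no numeric limit stated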). Particulars: NCI-H716 cells, at 10 µM, stronger effect = higher value.
Assay [14] can be described thus: modulation of C. elegans fzo-1 (AID 1259413).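 Further: fzo-1 mutant C. elegans worms in liquid wells.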 The settings on record: C. elegans fzo-1 modulator screen, mean read-out; stronger effect = higher value.
The nature of assay [15]: blockers of cellular phospholipid synthesis – cell-based, LOPAC library, screen 4, primary screen (AID 1347384). Particulars: animal cells, phospholipid biosynthesis inhibition screen; at 10 µM.
Assay [16] is described as follows: MELAS cybrid and Rieske KO viability enhancers – cell-based, MELAS cybrids, Rieske KO mouse fibroblasts, CellTiter-Glo, primary screen (AID 1508586;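 active means mean z-score across replicates of 1.96 or higher in either the MELAS or the Rieske mutant cell line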;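 further: z relative to plate mean and SD of compound and empty wells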). The settings on record: low glucose.
For assay [17], the target named is Mitogen-activated protein kinase 7 (Homo sapiens) (UniProt Q13164). As to the kind of experiment: Gal4-ERK5 driven luciferase induction – cell-based, HTS, primary screen (AID 1508626;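 active means luciferase signal above three times the same-plate solvent-only control wells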;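 further: luciferase driven by Gal4-ERK5 fusion binding five Gal4 sites before minimal TATA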). The settings on record: HeLa Gal4-ERK5 transactivation, 18 h, at 5 µM, stronger effect = higher value.
Assay [18] is described as follows: galactose survival enhancers in mitochondrial complex I cybrids – cell-based, galactose medium, ATP luminescence, primary screen (AID 1645843;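 active means z-score of at least 1.8 in each of two replicates, scored against plate mean and spread of sample wells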;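 further: positive z means more ATP and so rescue of galactose-driven cybrid death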). The settings on record: complex I mutant cybrid cells, 72 h, stronger effect = higher value.
Assay [19] in a line: viability loss with induced miR-34 in A549 – imaging, A549 dox-inducible miR-34, nuclei and caspase counts, primary screen (AID 1347080;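 active means compounds whose cell count with miR-34 switched on is under 0.7 times the count with it off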). The settings on record: A549 miR-34 inducible, Hoechst nuclei count, 48 h.
Where [20] appears, read: measured here: epithelial PC-3E GFP cell survival.
Setting [21] is: measured here: mesenchymal TEM4-18 mCherry cell survival.
Where [22] appears, read: MELAS cybrid survival, CellTiter-Glo 48 h, stronger effect = higher value.
The mark [23] stands for this setting: Rieske KO mouse fibroblast survival, CellTiter-Glo 72 h.

“And” between values parts separate entries of the source, which are not always exact repeats. Equal entries are not always repeated. The source made the active and inactive calls. Unless noted, how the calls were made is not given here.

Sequence of 6-phosphogluconate dehydrogenase, decarboxylating (Homo sapiens) (P52209 whole entry, looked up): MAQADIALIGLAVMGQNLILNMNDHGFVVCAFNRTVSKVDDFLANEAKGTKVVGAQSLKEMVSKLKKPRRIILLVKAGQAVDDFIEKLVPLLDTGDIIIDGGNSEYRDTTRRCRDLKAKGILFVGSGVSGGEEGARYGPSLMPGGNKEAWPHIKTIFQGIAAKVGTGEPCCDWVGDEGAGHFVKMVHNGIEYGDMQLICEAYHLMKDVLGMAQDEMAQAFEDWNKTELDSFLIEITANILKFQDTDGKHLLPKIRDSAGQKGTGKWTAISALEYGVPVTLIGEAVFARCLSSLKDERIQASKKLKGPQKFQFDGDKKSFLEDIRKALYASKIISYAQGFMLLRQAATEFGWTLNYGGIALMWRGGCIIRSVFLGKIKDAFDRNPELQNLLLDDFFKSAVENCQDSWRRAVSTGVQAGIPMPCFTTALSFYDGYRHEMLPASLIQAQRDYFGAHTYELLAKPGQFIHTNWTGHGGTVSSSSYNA
Sequence of NAD(+) hydrolase SARM1 (Homo sapiens) (Q6SZW1 whole entry, looked up): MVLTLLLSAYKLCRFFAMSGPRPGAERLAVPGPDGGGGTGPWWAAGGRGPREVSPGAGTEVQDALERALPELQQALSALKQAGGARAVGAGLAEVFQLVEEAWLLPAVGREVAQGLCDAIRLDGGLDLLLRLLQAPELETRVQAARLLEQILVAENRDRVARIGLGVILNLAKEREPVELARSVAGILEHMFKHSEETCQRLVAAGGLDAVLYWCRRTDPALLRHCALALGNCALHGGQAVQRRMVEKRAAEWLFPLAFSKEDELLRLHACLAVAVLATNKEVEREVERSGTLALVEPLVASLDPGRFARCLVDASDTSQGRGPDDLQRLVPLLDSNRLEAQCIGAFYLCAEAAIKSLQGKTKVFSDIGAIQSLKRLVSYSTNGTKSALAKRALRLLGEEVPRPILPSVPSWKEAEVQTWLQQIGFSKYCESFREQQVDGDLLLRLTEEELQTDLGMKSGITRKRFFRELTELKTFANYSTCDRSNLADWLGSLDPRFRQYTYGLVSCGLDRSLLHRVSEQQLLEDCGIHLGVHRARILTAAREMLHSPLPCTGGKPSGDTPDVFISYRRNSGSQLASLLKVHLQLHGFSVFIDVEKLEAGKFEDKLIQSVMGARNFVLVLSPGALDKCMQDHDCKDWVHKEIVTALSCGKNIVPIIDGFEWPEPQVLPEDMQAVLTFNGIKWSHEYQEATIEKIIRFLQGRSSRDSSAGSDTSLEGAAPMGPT
Sequence of Mitogen-activated protein kinase 7 (Homo sapiens) (Q13164 whole entry, looked up, the tested form may be a part): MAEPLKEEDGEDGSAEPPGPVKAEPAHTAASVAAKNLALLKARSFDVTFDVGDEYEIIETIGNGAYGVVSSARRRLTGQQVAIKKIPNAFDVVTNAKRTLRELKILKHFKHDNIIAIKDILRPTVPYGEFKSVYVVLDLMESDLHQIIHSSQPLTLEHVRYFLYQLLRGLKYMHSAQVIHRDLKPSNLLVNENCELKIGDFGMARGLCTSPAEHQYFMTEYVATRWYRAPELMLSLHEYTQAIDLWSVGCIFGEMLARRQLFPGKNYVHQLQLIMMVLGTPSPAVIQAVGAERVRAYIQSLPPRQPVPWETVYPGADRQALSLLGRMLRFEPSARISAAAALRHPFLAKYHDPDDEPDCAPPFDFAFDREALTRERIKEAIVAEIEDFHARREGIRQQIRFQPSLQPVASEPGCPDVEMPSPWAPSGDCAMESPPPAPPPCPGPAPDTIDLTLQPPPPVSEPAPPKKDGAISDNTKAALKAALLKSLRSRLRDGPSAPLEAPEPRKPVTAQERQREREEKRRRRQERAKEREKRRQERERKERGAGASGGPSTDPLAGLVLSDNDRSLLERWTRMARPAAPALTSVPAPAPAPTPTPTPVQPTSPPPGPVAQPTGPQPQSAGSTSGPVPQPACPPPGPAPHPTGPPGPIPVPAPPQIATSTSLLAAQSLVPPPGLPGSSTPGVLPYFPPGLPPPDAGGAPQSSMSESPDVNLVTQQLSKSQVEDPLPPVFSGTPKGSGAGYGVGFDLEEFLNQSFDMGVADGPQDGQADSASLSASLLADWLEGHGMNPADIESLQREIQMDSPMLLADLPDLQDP

In the case of `CC12CCC(CC1)C(C)(C)O2`, the nuclear beta-catenin stimulation was 1.8% (inactive) in [1] (at 10 µM) and 17.2% in [1] (stimulation, at 2 µM). For the same compound, the viability decrease in assay [2] was 4.1% (inactive). In addition, the inhibition of viability in [3] was 7.2% (inactive). The viability decrease (inhibition) was 5% (inactive) in assay [4] and 4.4% (inactive) in [5]. Moreover, in assay [6], the inhibition is -15.6% (inactive). Moreover, the red/green cell ratio (normalised) in assay [7] is 0.83 (inactive). Besides, the normalised cell number was 1.13 in assay [7] (setting [20]) and 0.94 in [7] (setting [21]). Further, the remaining NAD in [8] is 10 nM (inactive).

`Cc1cc(-n2nc3ccc(Cl)cc3n2)c(O)c(C(C)(C)C)c1`: the nuclear beta-catenin stimulation in [1] (at 10 µM) is 3.3% (inactive); in assay [1] (stimulation, at 2 µM) it was 10.1%. For the same compound, the viability decrease in assay [2] is 29.7% (inactive). The inhibition of viability in assay [3] is 22.8% (inactive). Further, the viability decrease (inhibition) in assay [4] was 1.3% (inactive); in assay [5] it was 8% (inactive).

With `CNCCCN1c2ccccc2CCc2ccccc21`, the survival in assay [9] is 2.75 (inactive). In [10], the fluorescence ratio (interference) is 1 (inactive). For the same compound, the insulin secretion stimulation in assay [11] is 15.8% (inactive). Further, the viability decrease in [2] is -17.7% (inactive). The tube area decrease in assay [12] is 12.6% (inactive). Also, the GLP1 secretion stimulation in [13] was 5.9% (inactive). Also, the inhibition of viability in [3] is 37.5% (inactive). For the same compound, the figures for the viability decrease (inhibition) in assay [4] and in assay [5] were 104% (active) and 33.3% (inactive), respectively. In addition, the inhibition in assay [6] was 3.76% (inactive). Also, the mean signal in [14] was 181 (inactive). In assay [7], the red/green cell ratio (normalised) was 1.1 (inactive). In addition, the normalised cell number amounted to 1.36 in assay [7] (setting [20]) and 1.5 in [7] (setting [21]). For the same compound, the compound was classed as inactive in assay [15]. For the same compound, the z-score in assay [16] (setting [22]) was 0.0784 (inactive); in assay [16] (setting [23]) it was 0.183; in [18] it was -0.895 (inactive) and -0.71 (inactive). Besides, in [8], the remaining NAD was 10 nM (inactive). In addition, the luciferase signal in assay [17] was 80 AU (inactive).

In the case of `COc1c2occc2cc2ccc(=O)oc12`, the survival in [9] was 5.42 (inactive). Besides, in assay [11], the insulin secretion stimulation was 1.9% (inactive). The viability decrease in [2] is -33.7% (inactive). The tube area decrease in [12] is 3.8% (inactive). The GLP1 secretion stimulation in [13] was 2% (inactive). Further, in assay [3], the inhibition of viability is 8.3% (inactive). Also, the viability decrease (inhibition) is 26.9% (inactive) in assay [4] and 8.4% (inactive) in assay [5]. In [6], the inhibition is 3.81% (inactive). Besides, the mean signal in assay [14] was 248 (inactive). Further, in assay [7], the red/green cell ratio (normalised) is 1.15 (inactive). Also, the normalised cell number stood at 0.84 in assay [7] (setting [20]) and 0.96 in [7] (setting [21]). The z-score in [16] (setting [22]) is -0.203 (inactive); in assay [16] (setting [23]), -0.0388; in assay [18], 0.975 (inactive). Moreover, the remaining NAD in assay [8] was 10 nM (inactive). Moreover, the luciferase signal in [17] is 24 AU (inactive).

As to `O=C1CN(/N=C/c2ccc([N+](=O)[O-])o2)C(=O)N1`, the survival in [9] is 10.8 (inactive). For the same compound, the insulin secretion stimulation in assay [11] is -2.7% (inactive). The viability decrease in assay [2] was 26.8% (inactive). In addition, the tube area decrease in assay [12] was -36% (inactive). Besides, in assay [13], the GLP1 secretion stimulation was -0.3% (inactive). Besides, the inhibition of viability in assay [3] is 18.2% (inactive). Moreover, the viability decrease (inhibition) in assay [4] is 46.4% (active); in assay [5], 8.55% (inactive). Besides, in assay [6], the inhibition was -10.5% (inactive). For the same compound, the mean signal in [14] is 245 (inactive). Also, the red/green cell ratio (normalised) in [7] was 0.97 (inactive). In addition, the normalised cell number came to 1.08 in assay [7] (setting [20]) and 1.05 in assay [7] (setting [21]). Further, the fold change was 0.928 (inactive) and 0.958 (inactive) in assay [19] (stronger effect = lower value, cell number ratio, induced over uninduced); 1.23 and 1.67 in assay [19] (measured here: relative caspase fold change +Dox/-Dox). The cell count was 8440 and 12500 in assay [19] (measured here: total cells with miR-34 induction, stronger effect = lower value); 9100 and 13100 in assay [19] (measured here: total cells without miR-34 induction). In addition, the values for the z-score in [16] (setting [22]) and in [16] (setting [23]) were -2.68 (inactive) and -2.1, respectively. Besides, the remaining NAD in assay [8] was 10 nM (inactive). In addition, in [17], the luciferase signal is 40 AU (inactive).
